Bioassay records (PubChem)
LmPK inhibitor – qHTS Assay for Inhibitors of Leishmania Mexicana Pyruvate Kinase (LmPK); Q27686; purified LmPK, Kinase-Glo ATP luminescence, 1 h; Potency, µM (doses to about 57.5 µM), for inactives: at the top dose activity change, negative = inhibition, most hits filed as inhibitors; actives 0.37% (n = 290,000); AID 1721, 2009; note: % is set by controls: 0 for no effect and ±100 for the full control effect
Target sequence (Q27686 whole entry, looked up): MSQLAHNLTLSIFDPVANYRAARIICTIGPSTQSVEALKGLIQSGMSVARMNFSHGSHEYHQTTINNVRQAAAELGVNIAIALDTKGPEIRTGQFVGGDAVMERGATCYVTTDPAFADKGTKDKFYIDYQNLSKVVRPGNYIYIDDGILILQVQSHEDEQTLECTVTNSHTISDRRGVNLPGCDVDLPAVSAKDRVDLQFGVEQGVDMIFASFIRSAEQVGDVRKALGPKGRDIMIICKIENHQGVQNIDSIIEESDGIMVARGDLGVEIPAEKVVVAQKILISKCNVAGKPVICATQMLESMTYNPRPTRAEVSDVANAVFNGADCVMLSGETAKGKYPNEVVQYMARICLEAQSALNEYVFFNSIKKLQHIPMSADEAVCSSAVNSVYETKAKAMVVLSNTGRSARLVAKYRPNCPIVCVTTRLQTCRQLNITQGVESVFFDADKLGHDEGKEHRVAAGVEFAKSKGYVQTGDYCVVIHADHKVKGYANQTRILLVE
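Pyruvate kinase activity monitored as ATP production (luciferase luminescence). Conditions: 0.1 nM enzyme, 0.5 mM PEP, 0.1 mM ADP, 1 h, RT; normalized against uninhibited and no-enzyme wells.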
NS1 function inh – qHTS Assay for Inhibitors of Influenza NS1 Protein Function | AID 2326, 2010 | Potency, µM (highest dose often 46.1 µM), for inactives: top-dose activity, positive = more growth | actives 0.4% (n = 270,000); calls by dose curve; note: actives are rising curves; nearly all actives have a fitted effect of over 50% in size
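S. cerevisiae expressing influenza A NS1, grown in glucose, washed, then diluted 1:100 into pH 6.0 -URA galactose medium with 23 nl compound. Growth recovery read as OD600; NS1-free strain serves as control.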
TbPYK inhibitor – qHTS of Trypanosoma Brucei Inhibitors | actives 0.12% (n = 410,000) | pyruvate kinase (Trypanosoma brucei), Q57TT1 | TbPYK enzyme, Kinase-Glo Plus ATP luminescence, 45 min | Potency, µM (series often up to 76.8 µM), without a hit: at the highest dose activity, negative = inhibition, hits mostly inhibitors | AID 624173, 2012; note: % is set by controls: 0 for no effect and ±100 for the full control effect; nearly all actives have a fitted effect of over 50% in size
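Glycolytic pyruvate kinase of T. brucei was incubated with substrate, test compound and 130 uM ADP for 45 minutes at room temperature. Luminescent Kinase-Glo Plus signal was measured after 10 minutes.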
RE007 growth inh – qHTS Assay for Inhibitors of the HIV-1 protein Vpr. S. pombe RE007 Vpr strain, BacTiter-Glo ATP luminescence, 24 h. Potency, µM (top dose mostly 92.2 µM), for inactives: at the highest dose activity change, negative = less growth, hits mostly inhibitors. actives 0.21% (n = 360,000); active = well fitted falling curve with a large enough effect; inconclusive = small, poorly fitted or top-dose-only effect; inactive = no such curve, though single readings can be large or run the other way; note: % is set by controls: 0 for no effect and ±100 for the full control effect; nearly all actives have a fitted effect of over 50% in size
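Fission yeast RE007 carrying one integrated HIV-1 vpr copy, seeded at OD 0.01 in PMG+AL medium with 23 nL pinned compound. Grown 24 h at 30 degrees; viability read by BacTiter-Glo luminescence after 5 min.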
AMA1-RON2 inh – qHTS for Inhibitors of AMA1-RON; Towards Development of Antimalarial Drug Lead: Primary Screen | Plasmodium falciparum AMA1 (3D7) - RON2 peptide interaction | AlphaScreen AMA1-biotinylated RON2 peptide binding | Potency, µM (titrated, usually from 58.2 µM), for the others: at the top dose activity change, negative = inhibition, actives largely listed as inhibitors | actives 0.2% (n = 360,000) | AID 720542, 2013;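 note: 0% = vehicle wells and -100% = peptide control; nearly all actives have a fitted effect of over 45% in size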
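AMA1 (3D7) with his tag at 25 nM final met compounds first, then biotinylated RON2 peptide at 25 nM; detection used donor plus acceptor beads, 10 µg/mL apiece, read by AlphaScreen after 30 min at room temperature.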
* = called active by the depositor; u = inconclusive; x = no result given; ! = a repeat was not active; [ ] = remark or other dose. Most compounds without a hit are left out; they make up all but 0.92% or so of the library. Unless noted, calls come from the whole dose curve; as a rule, active = well fitted curve in the direction sought with a large enough effect; inconclusive = small, poorly fitted or top-dose-only effect, or another doubt; inactive = no such curve, though single readings can be large; an effect the other way counts as inactive or inconclusive. Potency is the fitted concentration of half-maximal effect.

SMILES | LmPK inhibitor | NS1 function inh | TbPYK inhibitor | RE007 growth inh | AMA1-RON2 inh
Cc1cc(C)c(NC(=O)C2CCN(c3nnc(C)c4c(C)n(-c5ccccc5)nc34)CC2)c(C)c1 | x | x | 1%[15.4 µM] | x | x
COc1ccc(-c2nc(CS(=O)(=O)CC(=O)NC3CCCCC3C)c(C)o2)cc1 (stereo unspecified) | 2% | 9% | -29% | 7% | 9%
Cc1sc2c3ccsc3ccc2[n+]1C | -9% | x | 8.9µM* | -12% | -9%
Nc1nonc1C(=O)OCC(=O)c1ccc(Cl)cc1 | 4% | 1% | 3% | -7% | -5%
O=C(c1ccc([N+](=O)[O-])cc1)N1CCN(c2ccc(Nc3ccccc3)nn2)CC1 | x | x | 3% | x | x
COc1ccccc1N(C(C)=O)C1=C(Cl)C(=O)c2ccccc2C1=O | x | x | u | 13µM* | 13µM*
c1ccc(Cc2ccc(OCCN3CCOCC3)cc2)cc1 | -7% | -17% | -12% | -4% | -9%
Nc1ccc2c(c1)C(=O)c1ccccc1-2 | x | x | -3% | -10% | -18%
Cc1cccc(NCCC(=O)c2ccc([N+](=O)[O-])cc2)c1C | 5% | -2% | 6% | 35µM* | -4%
Cc1ccc(NC(=O)c2nc(-c3ccncc3)no2)c(Cl)c1 | x | x | -26% | x | x
CC/C=C(\C(=O)N[C@H]1C(=O)N2C(C(=O)OCOC(=O)C(C)(C)C)=C(COC(N)=O)CS[C@H]12)c1csc(N)n1 | x | x | -8% | x | x
O=C(O)c1ccccc1NS(=O)(=O)c1cccc(-n2sc3ccccc3c2=O)c1 | -19% | 16% | 5µM* | 1% | -16%
CC1OC(CC(=O)O)CC2=C1C(=O)c1c(O)cccc1C2=O (stereo unspecified) | x | x | u | 1.6µM* | -17%
Cc1ccc(-n2c(-c3cnccn3)n[nH]c2=S)c(Br)c1 | 32µM* | 1% | u | 0% | -3%
O=C(/C=C/c1ccc([N+](=O)[O-])cc1)NCc1cccnc1 | 0% | 0% | 6% | -2% | -8%
O=C(O)[C@H]1C2c3ccccc3C(c3ccccc32)[C@@H]1C(=O)NCC1CC1 | x | -9% | x | x | x
N/C(=N\OC(=O)c1ccccc1Cl)c1ccccn1 | 7.1µM* | -44% | u | u | 30%
Nc1ccc2c(c1)C(=O)C(=O)c1ccccc1-2 | u | -211% | u | 25µM* | -10%
N/C(=N\OC(=O)c1cccc(Cl)c1)c1ccccn1 | 14µM* | -53% | -20% | -28% | 45%
S=c1[nH]nc(-c2ccc(Cl)cc2)n1/N=C/c1ccco1 | -7% | 3% | 4µM* | 1% | 86%
COc1ccc(N(C(=O)c2snc(C(N)=O)c2N)C(C(=O)NC2CCCC2)c2ccc(OC)c(OC)c2)cc1 (stereo unspecified) | 1% | u | 6% | -29% | -10%
c1ccc(CSc2nnc(-c3ccccc3)c(-c3ccccc3)n2)cc1 | x | x | -13% | 15% | 6%
CC1(c2ccc([N+](=O)[O-])cc2)Nc2ccccc2S1 (stereo unspecified) | 2% | 4% | -17% | 40µM* | -28%
Cc1c(OC(C)C(=O)NC(Cc2c[nH]c3ccc(O)cc23)C(=O)O)ccc2c1oc(=O)c1ccccc12 (stereo unspecified) | -5% | 17% | 2% | 0% | -7%
CCCCn1cc(S(=O)(=O)c2ccc(CC)cc2)c(=O)c2cc(F)c(N3CCOCC3)cc21 | x | x | -5% | x | x
SMILES | LmPK inhibitor | NS1 function inh | TbPYK inhibitor | RE007 growth inh | AMA1-RON2 inh
COc1cc(N=c2ssnc2Cl)c(OC)cc1Cl | -4% | -166% | 11µM* | u | -20%
COc1ccc(CCn2c(=O)c3cccnc3n(CC(=O)Nc3ccc(C)cc3C)c2=O)cc1OC | x | x | 1% | x | x
CC(=O)Oc1ccccc1C(=O)C=Cc1cccc([N+](=O)[O-])c1 | x | x | 7% | 25µM* | 8%
Cn1ccc2c(N(Cc3ccccc3)Cc3ccccc3)cc3c(c21)C1CCC3C1 (stereo unspecified) | x | x | 5% | -16% | u
COc1cc(OC)cc(-c2nc3cc(C)ccc3o2)c1 | 14µM* | -33% | -20% | u | 20%
CCn1c(C)nc2cc(-c3nc4n(n3)Cc3ccccc3-4)ccc21 | 16µM* | -14% | u | 5.6µM* | -3%
